# The campaign covered roughly 310,000 compounds. About 14,000 (4.5%) showed an effect of 50% or more. The effect is printed as a negative number. For the sample, strong results were picked, then their nearest neighbours and some compounds at random.
# Target: human ether-à-go-go-related gene (hERG) potassium channel (human, UniProt Q12809)
# Assay: primary screen, population patch clamp on CHO cells stably expressing hERG; higher = less effect of the substance
# 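Note: peak tail current of the secondary pulse compared with the same well before compound.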
# Chain of human ether-à-go-go-related gene (hERG) potassium channel (Q12809 whole entry, looked up): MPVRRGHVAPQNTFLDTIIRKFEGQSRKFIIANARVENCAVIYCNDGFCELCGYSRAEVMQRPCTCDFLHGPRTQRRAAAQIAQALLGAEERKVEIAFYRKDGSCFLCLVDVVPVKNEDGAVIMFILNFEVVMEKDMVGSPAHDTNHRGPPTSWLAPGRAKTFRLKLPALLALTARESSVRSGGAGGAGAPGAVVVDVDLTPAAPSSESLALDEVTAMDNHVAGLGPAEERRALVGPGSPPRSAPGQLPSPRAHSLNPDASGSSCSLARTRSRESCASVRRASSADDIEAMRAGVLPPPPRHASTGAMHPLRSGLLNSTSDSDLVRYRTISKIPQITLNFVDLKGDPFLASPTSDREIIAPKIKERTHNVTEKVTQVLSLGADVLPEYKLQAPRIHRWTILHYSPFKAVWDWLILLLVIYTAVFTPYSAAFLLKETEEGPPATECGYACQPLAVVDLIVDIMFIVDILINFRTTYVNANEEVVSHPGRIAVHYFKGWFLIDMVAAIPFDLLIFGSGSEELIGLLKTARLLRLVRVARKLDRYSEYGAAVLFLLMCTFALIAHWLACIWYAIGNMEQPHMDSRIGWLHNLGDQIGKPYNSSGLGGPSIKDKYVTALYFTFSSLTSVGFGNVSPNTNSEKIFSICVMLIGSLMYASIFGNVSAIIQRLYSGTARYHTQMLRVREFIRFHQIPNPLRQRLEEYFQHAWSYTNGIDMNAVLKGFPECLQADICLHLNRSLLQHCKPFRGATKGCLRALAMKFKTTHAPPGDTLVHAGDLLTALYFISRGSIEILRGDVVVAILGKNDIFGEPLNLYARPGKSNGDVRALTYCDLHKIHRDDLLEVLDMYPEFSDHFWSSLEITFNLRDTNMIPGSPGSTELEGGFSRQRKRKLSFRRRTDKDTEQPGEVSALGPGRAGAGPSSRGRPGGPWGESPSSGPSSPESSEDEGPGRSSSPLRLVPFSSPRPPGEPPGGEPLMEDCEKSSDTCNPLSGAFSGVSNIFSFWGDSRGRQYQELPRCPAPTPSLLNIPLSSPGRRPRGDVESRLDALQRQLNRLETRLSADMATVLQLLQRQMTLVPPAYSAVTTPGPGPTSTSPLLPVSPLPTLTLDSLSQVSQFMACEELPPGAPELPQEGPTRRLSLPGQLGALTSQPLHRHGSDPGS
row,SMILES,"hERG current change (%, negative = inhibition) at 10uM [%]"
1,CCn1c2ccccc2c2cc(/C=N/O)ccc21,40.6
2,O=C(c1ccccc1)N1CCN(c2ccc(N3CCOCC3)nn2)CC1,-1.73
3,O=C(c1ccc(N2CCOCC2)c([N+](=O)[O-])c1)N1CCN(Cc2ccccc2)CC1,-66.9
4,Cn1c(-c2cccc([N+](=O)[O-])c2)cnc1NCc1cccc(F)c1.O=C(O)C(=O)O,-54.1
5,O=C(NC(=S)Nc1ccccn1)c1ccc([N+](=O)[O-])cc1,-11.9
6,CCC(C)(C)c1ccc(OCCCC[n+]2cccc(C)c2C)c(C(C)(C)CC)c1.[Br-],-75.8
7,COc1ccc(CNc2nc3ccccc3n2C(C)C)cc1,-18.7
8,c1ccc(-n2cc(CN3CCC(N4CCOCC4)CC3)c(-c3ccc4c(c3)OCO4)n2)cc1,-50.8
9,O=C(O)COc1ccc(S(=O)(=O)NCCc2ccccc2)cc1,6.4
10,O=C(NCc1ccco1)c1ccc(Br)c(S(=O)(=O)N2CCCCC2)c1,-53
11,COCCN1C(=O)N(c2ccccc2)C(=O)C1CC(=O)Nc1cc(OC)cc(OC)c1 (centres unmarked),14
12,Cc1ccccc1CSCCNC(=O)c1ccc(Cl)c(S(=O)(=O)N2CCOCC2)c1,-42.2
13,CCn1nnnc1SCC(=O)Nc1cccc(NC(C)=O)c1,-1.06
14,O=C(CCCCn1c(=O)[nH]c2ccccc2c1=O)NC1CCN(Cc2ccccc2)CC1,-18.9
15,CN(CC(=O)Nc1cccc(F)c1)CC(=O)Nc1cccc([N+](=O)[O-])c1,-39.7
16,CC(=O)NCCn1c(C)cc2ccccc21,-55.1
17,CC(CCc1ccc(O)cc1)N(C)CCc1ccccc1 (centres unmarked),-62.2
18,CC(=O)N1CCN(c2ccc([N+](=O)[O-])c(-n3nc(C)cc3C)c2)CC1,-51.9
19,Cc1ccc(-c2cc(C(=O)N/N=C/c3ccc(F)cc3)n[nH]2)o1,4.98
20,COC(=O)c1cn(NC(=O)Cn2nc([N+](=O)[O-])c(Cl)c2C)c(=O)c2ccccc12,18.6

row,SMILES,"hERG current change (%, negative = inhibition) at 10uM [%]"
1,O=C(NNC(=O)c1ccccc1F)c1ccc(-n2cncn2)c([N+](=O)[O-])c1,7.74
2,O=C(c1cccc(NS(=O)(=O)c2ccc(F)c(F)c2)c1)N1CCN(Cc2ccccc2)CC1,-26.8
3,CCOc1ccc(C(=O)Nc2cccc(-n3cnnn3)c2)cc1OCC,-40.4
4,Cc1cc(C)c(OCCCCNCc2ccccc2)c(Cl)c1.O=C(O)C(=O)O,-68.5
5,O=C(CSC(=S)N1CCCC1)N1CCN(S(=O)(=O)c2cccc([N+](=O)[O-])c2)CC1,5.69
6,CC(NS(=O)(=O)c1ccc(F)cc1)C(=O)Nc1ccc2c(c1)OCCO2 (centres unmarked),13.2
7,CN(CCc1cnn(C)c1)Cc1cn(C)nc1-c1ccccc1F,9.85
8,O=C(CCn1c(=O)[nH]c2ccsc2c1=O)Nc1ccc(F)c(F)c1,21
9,O=C(c1ccccc1)N(Cc1cccc(Br)c1)C1CCS(=O)(=O)C1 (centres unmarked),-7.59
10,CC1(C)CC(=O)C2=C(C1)OC(/N=C/N1CCOCC1)=C(C#N)C2c1ccccc1 (centres unmarked),-11
11,Cc1ccccc1CS(=O)(=O)Cc1ccc(C(=O)NCCCN2CC(C)CC(C)C2)o1 (centres unmarked),-36.1
12,CCN(CC)CCCN(Cc1cc2cc3c(cc2[nH]c1=O)OCO3)C(=S)NCCOC,5.4
13,CC(=O)c1cccc(NC(=O)CSc2nc(=O)n(CCN3CCOCC3)c3c2CCC3)c1,-17.6
14,CSCC(=O)NC1CCCN(C2Cc3ccccc3C2)C1 (centres unmarked),-5.38
15,Cc1cccc(C(C)Nc2ccc([N+](=O)[O-])cn2)c1 (centres unmarked),-68.9
16,CC(C)c1ccc(NC(=O)C(c2ccccc2)N2CCOCC2)cc1 (centres unmarked),-12.2
17,C=CCC(O)(CC=C)CNC(=O)c1ccc(OC)c(OC2CCN(C(C)=O)CC2)c1,14.9
18,O=C(CN(Cc1ccc(F)cc1)C(=O)c1ccco1)NCc1ccc(F)cc1,-40.9
19,CCN1CCN(C(=O)c2cc3c(s2)-c2ccccc2S(=O)(=O)C3)CC1,-11.2
20,COc1cc(-c2nc3ccc4ccccc4c3c3c2CCC3)ccc1O,13.8

row,SMILES,"hERG current change (%, negative = inhibition) at 10uM [%]"
1,Cc1c(C(=O)N2CCC(Cc3ccccc3)CC2)sc2ncnc(N3CCC(C)CC3)c12,8.19
2,COc1ccc(C(=O)N2CCC(O)(c3ccc(Cl)cc3)CC2)cc1OC,-51.9
3,Cc1cccc(OCC(=O)Nc2cccc(-c3nnc(-c4ccccc4)o3)c2)c1C,-4.37
4,CCS(=O)(=O)N1CCC(C(=O)NCc2cccnc2)CC1,-11.7
5,CCn1ncc(C2=NOC(C(=O)Nc3c(C)nn(Cc4ccc(F)cc4)c3C)C2)c1C (centres unmarked),10.3
6,CC(C)N1CCC(N2CCN(Cc3cnc(-c4ccccc4)s3)CC2CCO)CC1 (centres unmarked),-15.6
7,CC(=O)N1CCN(C(=O)c2cc(-c3ccc(Cl)s3)nc3ccccc23)CC1,-51.8
8,Cc1cc(C(=O)OCC(=O)Nc2nc(-c3ccccc3)cs2)c(C)o1,15.8
9,CCn1c(CNC(=O)c2ccc3c(c2)OCO3)nnc1SCC(=O)Nc1ccccc1F,-6.31
10,CC1CCC(NC(=O)COC(=O)c2ccco2)CC1 (centres unmarked),7.07
11,CCOc1cc(N2CCOCC2)c(OCC)cc1NC(=O)CN1C(=O)NC2(CCc3ccccc32)C1=O (centres unmarked),-44.5
12,CC(C)(C)c1ccc(-n2ncc3c2CCCC3NC(=O)c2csnn2)cc1 (centres unmarked),1.88
13,Cc1nc(Nc2ccccc2)sc1-c1ccccc1,1.73
14,Cc1ccc(S(=O)(=O)NC2CCCC2)cc1C,-9.68
15,Cc1cc(=O)n2nc(N3CCCC(C(=O)N4CCOCC4)C3)sc2n1 (centres unmarked),3.1
16,Brc1cc2c(cc1Br)OCCOCCOCCO2,-11.5
17,CCN1CCN(c2nc(Nc3cccc(OC)c3)nc(N)c2[N+](=O)[O-])CC1,-73.3
18,COC(=O)[C@@H]1C[C@@]2(O)[C@H](O)[C@H](O)[C@H](O)C[C@H]2N1CC1CC1,6.98
19,Cc1ccc(OCC(=O)NNC(=O)c2cc(C)[nH]n2)cc1,24.6

# Reference: PMC4336329 (PLoS ONE, 2015)
